Measurements reported in PubChem BioAssay (NCATS).
Results filed as inconclusive are left out. Activity calls are given as the source filed them. Unless noted, calls come from the whole dose curve; as a rule, active = well fitted curve in the direction sought with a large enough effect; inconclusive = small, poorly fitted or top-dose-only effect, or another doubt; inactive = no such curve, though single readings can be large; an effect the other way counts as inactive or inconclusive.

How the values were obtained:
[1] = target: Lysosomal acid glucosylceramidase (Homo sapiens) (UniProt P04062); assay: Glucocerebrosidase-p2 (AID 348; in the data active = potency below about 10 µM; note: potency is the fitted concentration of half-maximal effect); settings: purified GBA, blue fluorogenic substrate, 40 min
Sequence of Lysosomal acid glucosylceramidase (Homo sapiens) (P04062 whole entry, looked up): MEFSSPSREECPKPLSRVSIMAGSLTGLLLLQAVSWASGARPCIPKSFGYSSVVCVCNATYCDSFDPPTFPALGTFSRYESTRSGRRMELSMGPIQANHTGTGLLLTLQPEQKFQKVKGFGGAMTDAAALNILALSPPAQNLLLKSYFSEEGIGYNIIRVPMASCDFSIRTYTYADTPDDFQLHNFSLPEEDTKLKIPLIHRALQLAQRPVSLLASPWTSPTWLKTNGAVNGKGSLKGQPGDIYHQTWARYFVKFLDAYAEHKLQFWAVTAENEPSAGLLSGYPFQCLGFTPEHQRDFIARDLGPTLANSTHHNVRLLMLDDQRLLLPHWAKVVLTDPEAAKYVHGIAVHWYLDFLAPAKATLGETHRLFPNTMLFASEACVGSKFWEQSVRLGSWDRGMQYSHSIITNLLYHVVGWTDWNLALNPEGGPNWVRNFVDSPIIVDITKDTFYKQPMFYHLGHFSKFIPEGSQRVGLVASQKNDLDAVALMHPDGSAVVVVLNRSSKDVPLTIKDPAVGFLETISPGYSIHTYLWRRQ
In short: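 Compounds titrated from 0.6 nM upwards against 0.2 nM enzyme in pH 5.9 citric acid/KH2PO4, taurocholate, tween-20; blue fluorogenic substrate 80 uM, 40 min room temperature, stopped and read Ex 365/Em 440 for AC50.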

[2] = AP1 Signaling Pathway (AID 357; active = well fitted curve in either direction with a large enough effect, not every such curve was filed as active;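 note: ME-180 reporter cells stimulated with EGF at its EC50 level; % is set by controls: 0 for no effect and ±100 for the full control effect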); settings: ME-180 AP-1-bla reporter, EGF-induced, beta-lactamase ratio, 5 h; at 7.69 µM (top of the series) unless noted
In short: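 Titration-series screen for positive or negative modulators of EC50 EGF-induced signaling in ME-180 cells carrying an AP-1-driven beta-lactamase reporter. After 5 hours at 37 degrees Celsius, CCF4 460nm/530nm emission ratio gave %Activity; AC50 values derived.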

[3] = target: Cytochrome P450 1A2 (Homo sapiens) (UniProt P05177); assay: p450-cyp1a2 (AID 410; calls by dose curve; note: potency is the fitted concentration of half-maximal effect;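 for activity change, negative = inhibition: -100% = full effect of reference inhibitor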); settings: recombinant CYP1A2, luciferin-ME demethylation, luminescence; series mostly up to 57 µM
Sequence of Cytochrome P450 1A2 (Homo sapiens) (P05177 whole entry, looked up): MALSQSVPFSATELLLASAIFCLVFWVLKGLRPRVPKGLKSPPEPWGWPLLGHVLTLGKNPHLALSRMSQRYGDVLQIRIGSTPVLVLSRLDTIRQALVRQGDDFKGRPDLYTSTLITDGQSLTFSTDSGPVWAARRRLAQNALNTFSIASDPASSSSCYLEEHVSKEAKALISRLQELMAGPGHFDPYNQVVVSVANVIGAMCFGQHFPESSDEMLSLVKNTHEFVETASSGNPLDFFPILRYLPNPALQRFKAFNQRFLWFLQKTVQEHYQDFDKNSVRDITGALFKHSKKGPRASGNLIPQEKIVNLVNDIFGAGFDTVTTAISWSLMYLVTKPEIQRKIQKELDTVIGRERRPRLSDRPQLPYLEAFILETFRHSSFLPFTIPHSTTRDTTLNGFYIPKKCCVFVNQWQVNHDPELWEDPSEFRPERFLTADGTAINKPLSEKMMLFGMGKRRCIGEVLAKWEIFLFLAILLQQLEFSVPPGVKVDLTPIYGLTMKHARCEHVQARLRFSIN
In short: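 Luminescent readout of luciferin formed from Luciferin-ME by human CYP1A2; data normalized against complete inhibition by 57 uM furafylline. Enzyme 20nM, substrate 100uM at Km, 100mM KPO4 buffer, 60 min reaction at room temperature.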

[4] = NFAT Signaling Pathway (AID 444; active = well fitted curve in either direction with a large enough effect, not every such curve was filed as active;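 note: carbachol stimulus at about its EC50 of 1 µM final; % is set by controls: 0 for no effect and ±100 for the full control effect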); settings: Jurkat NFAT-bla M1, carbachol, beta-lactamase ratio, 5 h; at 7.69 µM (top of the series) unless noted
In short: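 Read-out: CCF4 FRET ratio (460 nm/530 nm) after 1 h RT dye loading, used for %activity and AC50 from titration series. Cells: Jurkat NFAT-β-lactamase/M1 line, treated with compound plus 1 uM carbachol for 5 h, 37 °C.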

[5] = Stat Signaling Pathway (AID 446; active = well fitted curve in either direction with a large enough effect, not every such curve was filed as active;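 note: ME-180 cervical cancer cells given 40 pM IL-6 alongside compound; SIE-controlled beta-lactamase reporter measured as 460/530 nm FRET emission ratio; % is set by controls: 0 for no effect and ±100 for the full control effect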); settings: ME-180 SIE beta-lactamase reporter, IL-6 stimulated, 5 h; at 7.69 µM (top of the series) unless noted
In short: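 IL-6/STAT signaling read in ME-180 cells via an SIE beta-lactamase reporter. Stimulus was 40 pM IL-6 (its AC50) for 5 hrs, so both activation and inhibition register.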

[6] = target: Glucocorticoid receptor (Homo sapiens) (UniProt P04150); assay: GR-GFP Redistribution (AID 450;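 active = compounds whose dose series gives a full or clear partial fitted curve of increased nuclear translocation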; note: potency is the fitted concentration of half-maximal effect); settings: U2OS GR-GFP nuclear translocation, laser cytometry, 2 h
Sequence of Glucocorticoid receptor (Homo sapiens) (P04150 whole entry, looked up, the tested form may be a part): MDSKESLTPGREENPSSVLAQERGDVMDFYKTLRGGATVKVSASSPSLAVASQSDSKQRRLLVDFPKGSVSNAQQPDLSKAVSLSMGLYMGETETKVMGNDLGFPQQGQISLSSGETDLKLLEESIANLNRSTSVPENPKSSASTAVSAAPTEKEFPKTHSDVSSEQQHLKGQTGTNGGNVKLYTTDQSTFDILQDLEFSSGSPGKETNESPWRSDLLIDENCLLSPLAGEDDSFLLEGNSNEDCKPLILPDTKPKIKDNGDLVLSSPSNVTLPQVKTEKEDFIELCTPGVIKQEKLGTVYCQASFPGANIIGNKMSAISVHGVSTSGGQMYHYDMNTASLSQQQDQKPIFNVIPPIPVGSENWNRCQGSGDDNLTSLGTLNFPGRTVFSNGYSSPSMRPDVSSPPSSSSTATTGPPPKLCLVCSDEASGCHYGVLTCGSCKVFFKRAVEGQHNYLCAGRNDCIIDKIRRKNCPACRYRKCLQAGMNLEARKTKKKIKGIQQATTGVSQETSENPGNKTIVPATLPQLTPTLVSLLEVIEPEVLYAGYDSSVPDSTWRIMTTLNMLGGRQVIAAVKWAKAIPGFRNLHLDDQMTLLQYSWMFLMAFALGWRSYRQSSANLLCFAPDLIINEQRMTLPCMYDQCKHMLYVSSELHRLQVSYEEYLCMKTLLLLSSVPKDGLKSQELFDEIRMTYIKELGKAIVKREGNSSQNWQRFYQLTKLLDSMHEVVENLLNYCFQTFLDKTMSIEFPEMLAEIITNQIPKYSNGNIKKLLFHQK

[7] = target: Glucocorticoid receptor (Homo sapiens) (UniProt P04150); assay: GR-EFC Redistribution (AID 451; calls by dose curve; note: potency is the fitted concentration of half-maximal effect); settings: CHO-K1 GR-EFC translocation, beta-gal luminescence, 2 h
In short: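 Translocation of GR-ED fusion to nuclear EA restores b-gal, read by luminescence after 1 h room-temperature detection. Engineered CHO-K1 biosensor cells, 1,000/well, exposed 2 h at 37 C to titrations up to 46 uM final.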

[8] = target: Mitogen-activated protein kinase 10 (Mus musculus) (UniProt Q61831); assay: JNK3 AlphaScreen Assay (AID 530; active = well fitted curve in either direction with a large enough effect, not every such curve was filed as active;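 note: kinase came from lysate of stimulated human HepG2 cells; signal reports phosphorylation of biotinylated GST-cJun 1-79 at Ser73 with 10 µM ATP; % is set by controls: 0 for no effect and ±100 for the full control effect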); settings: JNK3 lysate, c-Jun phosphorylation; series mostly up to 57.1 µM
In short: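 Compound titrations were preincubated 15 minutes at room temperature with substrate, antibody and pre-activated JNK3-containing HepG2 lysate. Reactions were started with 10 uM ATP and stopped with EDTA-containing bead buffer for AlphaScreen detection.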

[9] = target: Cytochrome P450 3A4 (Homo sapiens) (UniProt P08684); assay: qHTS Assay for Activators of Cytochrome P450 3A4 (AID 885); settings: recombinant CYP3A4, Luciferin-PPXE luminescence, 60 min; series mostly up to 57.1 µM; note: nearly all actives have a fitted effect of over 65% in size
Sequence of Cytochrome P450 3A4 (Homo sapiens) (P08684 whole entry, looked up): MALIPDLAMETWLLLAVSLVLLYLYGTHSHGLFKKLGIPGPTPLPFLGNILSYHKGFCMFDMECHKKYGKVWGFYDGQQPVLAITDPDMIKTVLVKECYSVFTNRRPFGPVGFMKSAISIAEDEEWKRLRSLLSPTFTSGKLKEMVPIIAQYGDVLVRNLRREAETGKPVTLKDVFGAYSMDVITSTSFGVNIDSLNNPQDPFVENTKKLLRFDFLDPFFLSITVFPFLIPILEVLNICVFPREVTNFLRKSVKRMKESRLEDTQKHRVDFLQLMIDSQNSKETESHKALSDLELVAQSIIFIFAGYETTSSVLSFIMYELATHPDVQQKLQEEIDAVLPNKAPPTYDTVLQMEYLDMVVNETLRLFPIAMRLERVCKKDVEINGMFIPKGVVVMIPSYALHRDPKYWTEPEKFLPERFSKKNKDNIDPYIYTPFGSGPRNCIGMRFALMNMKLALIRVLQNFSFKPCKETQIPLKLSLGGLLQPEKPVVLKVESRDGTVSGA
In short: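 Quantitative HTS format: compounds preincubated with 20nM human CYP3A4 and Luciferin-PPXE substrate at KM, reaction started by NADPH regeneration, stopped after 60 min, luciferase luminescence read 20 min later.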

[10] = qHTS Assay for Lipid Storage Modulators (AID 1519; calls by dose curve); settings: Drosophila S3 cells, BODIPY lipid droplet/cell ratio, laser cytometry, cells loaded with oleic acid; for activity change, negative = inhibition: at 57.5 µM (top of the series)
In short: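 Cells seeded at 5,000 per well were treated with compounds over a concentration series and loaded with oleic acid (400 uM, as added). Lipid droplet fluorescence (488 nm excitation, 500-530 nm channel) was read by laser-scanning cytometry and normalized to 20 uM Triacsin C.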

[11] = target: Dual specificity protein kinase CLK4 (Homo sapiens) (UniProt Q9HAZ1); assay: qHTS Assay for Inhibitors of CDC-like Kinase 4 (Kinase-Glo Assay) (AID 1770); settings: recombinant Clk4, Kinase-Glo ATP depletion luminescence; series mostly up to 66.7 µM; note: nearly all actives have a fitted effect of over 65% in size; note: potency is the fitted concentration of half-maximal effect
Sequence of Dual specificity protein kinase CLK4 (Homo sapiens) (Q9HAZ1 whole entry, looked up): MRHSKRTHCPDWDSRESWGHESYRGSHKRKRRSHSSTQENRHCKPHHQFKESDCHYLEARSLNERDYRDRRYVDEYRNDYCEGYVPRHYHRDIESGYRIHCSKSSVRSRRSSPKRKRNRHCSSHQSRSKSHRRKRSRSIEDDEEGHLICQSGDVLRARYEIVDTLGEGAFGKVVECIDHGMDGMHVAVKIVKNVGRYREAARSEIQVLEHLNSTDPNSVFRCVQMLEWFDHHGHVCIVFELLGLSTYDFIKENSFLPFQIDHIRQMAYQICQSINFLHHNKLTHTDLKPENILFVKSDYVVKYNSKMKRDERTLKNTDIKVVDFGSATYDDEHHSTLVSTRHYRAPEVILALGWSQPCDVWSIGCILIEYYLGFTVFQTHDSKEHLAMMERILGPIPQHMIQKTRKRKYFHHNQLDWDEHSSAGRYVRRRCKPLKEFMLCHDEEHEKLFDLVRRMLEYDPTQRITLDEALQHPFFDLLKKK
In short: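 Recombinant human Clk4 (25 nM) phosphorylated RS repeat peptide (100 uM) with 1 uM ATP in Tris pH 7.5/MgCl2/EGTA/DTT/Triton buffer for 4.5 h at room temperature. Residual ATP was quantified by Kinase-Glo luciferase luminescence.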

[12] = target: Dual specificity protein kinase CLK4 (Homo sapiens) (UniProt Q9HAZ1); assay: qHTS Assay for Inhibitors of CDC-like Kinase 4 (ADP-Glo Assay) (AID 1771); settings: recombinant CLK4, ADP-Glo luminescence; series mostly up to 80 µM; note: nearly all actives have a fitted effect of over 70% in size; note: potency is the fitted concentration of half-maximal effect
In short: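 Luminescence from ADP-Glo reports ADP produced by 25 nM Clk4 acting on 100 uM RS repeat peptide with 1 uM ATP over 1 hr at room temperature; residual ATP is depleted before ADP is converted to ATP for detection.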

[13] = target: Dual specificity protein kinase CLK4 (Homo sapiens) (UniProt Q9HAZ1); assay: qHTS Assay for Inhibitors of CDC-like Kinase 4 (ADP-FP Assay) (AID 1795); settings: Transcreener ADP fluorescence polarization; series mostly up to 50 µM; note: nearly all actives have a fitted effect of over 60% in size; note: potency is the fitted concentration of half-maximal effect
In short: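 Recombinant human Clk4 (6.25 nM) phosphorylated RS repeat peptide (100 uM) with 1 uM ATP in Tris pH 7.5/MgCl2/EGTA/DTT/Triton buffer for one hour. ADP was quantified by Transcreener competitive fluorescence polarization against an ADP calibration curve.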

[14] = target: Ubiquitin carboxyl-terminal hydrolase 1 (Homo sapiens) (UniProt O94782); assay: Inhibitors of USP1/UAF1: Pilot qHTS (AID 504865); settings: purified USP1/UAF1, Ub-rhodamine cleavage fluorescence; series mostly up to 54.9 µM;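 note: rhodamine fluorescence freed from ubiquitin-rhodamine substrate followed over time; top concentration of the series differs between compounds; % is set by controls: 0 for no effect and ±100 for the full control effect; nearly all actives have a fitted effect of over 35% in size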
Sequence of Ubiquitin carboxyl-terminal hydrolase 1 (Homo sapiens) (O94782 whole entry, looked up): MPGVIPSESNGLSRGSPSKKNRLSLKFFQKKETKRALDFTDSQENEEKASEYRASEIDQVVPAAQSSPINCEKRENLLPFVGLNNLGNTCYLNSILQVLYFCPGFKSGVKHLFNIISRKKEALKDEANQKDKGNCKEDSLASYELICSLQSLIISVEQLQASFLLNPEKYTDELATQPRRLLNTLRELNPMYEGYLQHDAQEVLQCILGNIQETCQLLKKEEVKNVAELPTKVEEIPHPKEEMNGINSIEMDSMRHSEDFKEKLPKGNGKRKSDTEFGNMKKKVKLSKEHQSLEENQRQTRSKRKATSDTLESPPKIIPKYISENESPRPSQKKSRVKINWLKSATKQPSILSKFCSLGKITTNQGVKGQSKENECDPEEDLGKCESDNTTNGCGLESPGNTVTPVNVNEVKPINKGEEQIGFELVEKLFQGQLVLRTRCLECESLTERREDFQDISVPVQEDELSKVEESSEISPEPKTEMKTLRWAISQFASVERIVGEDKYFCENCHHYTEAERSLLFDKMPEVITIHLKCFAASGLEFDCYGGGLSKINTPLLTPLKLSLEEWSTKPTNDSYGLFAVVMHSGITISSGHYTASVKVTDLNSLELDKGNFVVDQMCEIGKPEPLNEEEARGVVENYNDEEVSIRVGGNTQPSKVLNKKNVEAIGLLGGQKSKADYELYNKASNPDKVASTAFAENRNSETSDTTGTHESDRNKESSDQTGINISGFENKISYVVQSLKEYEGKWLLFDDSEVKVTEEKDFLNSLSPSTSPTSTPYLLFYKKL
In short: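 USP1/UAF1 complex (1nM) preincubated with compound 15 min at room temperature, then Ub-Rho substrate (150nM final) added. Fluorescence read kinetically at 480/540 nm, 6 reads every 60 seconds. Buffer: 50mM HEPES pH 7.8, 0.5mM EDTA, 0.1 mg/ml BSA, 1mM TCEP, 0.01% Tween-20.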

[15] = target: 3',5'-cyclic-AMP phosphodiesterase 4B (Homo sapiens) (UniProt Q07343); assay: qHTS Assay for Inhibitors of PDE-IV (AID 607; active = well fitted activation curve with a large enough effect in the main read-out, with a control signal flat, not every such curve was filed as active; note: % of control where 0% means no effect); settings: HEK293 ACTOne CNG channel cells, membrane potential fluorescence; series mostly up to 22.9 µM
Sequence of 3',5'-cyclic-AMP phosphodiesterase 4B (Homo sapiens) (Q07343 whole entry, looked up): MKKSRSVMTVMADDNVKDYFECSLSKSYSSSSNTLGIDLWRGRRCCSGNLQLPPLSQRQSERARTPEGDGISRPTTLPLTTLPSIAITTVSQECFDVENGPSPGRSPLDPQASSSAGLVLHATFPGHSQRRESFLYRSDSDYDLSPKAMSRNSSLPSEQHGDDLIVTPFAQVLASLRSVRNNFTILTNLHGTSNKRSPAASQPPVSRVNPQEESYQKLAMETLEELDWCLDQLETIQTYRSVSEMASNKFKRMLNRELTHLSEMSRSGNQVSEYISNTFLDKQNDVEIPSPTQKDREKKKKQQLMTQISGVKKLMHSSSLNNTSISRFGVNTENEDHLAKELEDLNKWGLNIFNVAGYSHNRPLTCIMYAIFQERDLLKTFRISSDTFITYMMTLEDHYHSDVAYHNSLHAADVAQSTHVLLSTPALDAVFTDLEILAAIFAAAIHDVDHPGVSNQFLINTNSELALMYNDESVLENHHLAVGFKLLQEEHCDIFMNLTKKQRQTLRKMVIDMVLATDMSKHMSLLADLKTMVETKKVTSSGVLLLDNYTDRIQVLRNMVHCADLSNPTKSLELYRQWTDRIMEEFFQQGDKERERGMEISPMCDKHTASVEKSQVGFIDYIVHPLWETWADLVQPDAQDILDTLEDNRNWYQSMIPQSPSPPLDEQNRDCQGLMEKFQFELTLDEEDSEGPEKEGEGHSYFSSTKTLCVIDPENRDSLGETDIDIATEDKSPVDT
In short: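 Live HEK293 cells with a modified cyclic nucleotide-gated (CNG) channel report intracellular cAMP via membrane-potential dye fluorescence (ex 535/em 590 nm). Endogenous PDE-IV was targeted. Compounds were tested at up to 22.9 uM final; RO 20-1724 100 uM served as control.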

[16] = qHTS Assay for Identification of Small Molecule Agonists for Hypoxia Response Element Signaling Pathway (AID 914; active = well fitted activation curve with a large enough effect in the signal ratio, with a control signal flat, not every such curve was filed as active; the % refers to the signal ratio; note: potency is the fitted concentration of half-maximal effect); settings: ME-180 (cervical carcinoma) HRE-bla reporter, beta-lactamase ratio, CoCl2, 17 h; activation: stronger effect = higher value
In short: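 HRE-bla ME-180 assay for agonist-like enhancement of an EC50 CoCl2 stimulus: 17 h at 37 degrees Celsius, CCF4 for 2.5 h, ratiometric 460/530 nm signal converted to %Activity and fitted to AC50.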

[17] = target: Cytochrome P450 2C19 (Homo sapiens) (UniProt P33261); assay: qHTS Assay for Inhibitors and Substrates of Cytochrome P450 2C19 (AID 899); settings: recombinant CYP2C19, luciferin-H EGE luminescence; series mostly up to 57.1 µM; note: % is set by controls: 0 for no effect and ±100 for the full control effect; nearly all actives have a fitted effect of over 60% in size
Sequence of Cytochrome P450 2C19 (Homo sapiens) (P33261 whole entry, looked up): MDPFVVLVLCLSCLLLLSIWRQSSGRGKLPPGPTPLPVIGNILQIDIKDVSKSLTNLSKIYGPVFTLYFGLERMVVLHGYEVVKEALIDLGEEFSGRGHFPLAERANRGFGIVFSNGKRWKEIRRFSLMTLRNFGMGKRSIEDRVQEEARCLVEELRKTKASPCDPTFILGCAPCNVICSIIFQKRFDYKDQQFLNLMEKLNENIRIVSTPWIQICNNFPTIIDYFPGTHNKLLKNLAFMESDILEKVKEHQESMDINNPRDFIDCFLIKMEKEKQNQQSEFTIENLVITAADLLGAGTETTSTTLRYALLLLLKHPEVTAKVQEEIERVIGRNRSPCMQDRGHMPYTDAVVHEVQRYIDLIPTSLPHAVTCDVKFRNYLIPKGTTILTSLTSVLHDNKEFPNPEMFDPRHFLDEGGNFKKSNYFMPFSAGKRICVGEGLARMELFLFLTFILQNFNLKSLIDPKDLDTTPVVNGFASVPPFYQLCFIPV
In short: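 5nM enzyme + 10uM Luciferin-H EGE (=KM), 50mM KPO4; cpd pin-transferred, 10 min 37C; NADPH regen, 60 min 37C; stopped w/ luciferin detection reagent, 20 min; luminescence. Normalized to 57uM ketoconazole (AC100).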

[18] = measured here: cell count channel max response
[19] = measured here: lipid channel max response

CC(=O)NCCNc1ncnc2ccc(-c3ccccc3C)cc12
28.7%: max response [10, 18]
28.3%: max response [10, 19]
active: Potency [3] 0.631 µM | Potency [11] 15.8 µM | Potency [12] 12.6 µM | Potency [13] 12.6 µM
inactive: Potency [1] > 11.4 µM | activity change, negative = inhibition [2] 28% | activity change, negative = inhibition [4] -4.6% | activity, negative = inhibition [5] -8.49% | Potency [6] > 46 µM | Potency [7] > 46 µM | Potency [8] | Potency [9] | activity change, negative = inhibition [10] 3.95% | Potency [14]

Clc1ccccc1-c1cncnc1NCCN1CCOCC1
inactive: Potency [1] > 11.4 µM | activity, negative = inhibition [5] 7.26% | Potency [6] > 46 µM | Potency [7] > 46 µM | Potency [8] | Potency [15] | activity change, negative = inhibition [10] 1.35% | Potency [11] | Potency [12] | Potency [13] | Potency [14]
18.6%: max response [10, 18]
20.3%: max response [10, 19]
active: Potency [16] 3.16 µM

COCCn1c(=O)c(-c2ccc(OC)cc2)nc2cnc(N3CCN(C)CC3)nc21
active: Potency [16] 3.16 µM
21%: max response [10, 19]
16%: max response [10, 18]
inactive: Potency [1] > 11.4 µM | activity change, negative = inhibition [2] 29.4% | Potency [6] > 9.22 µM | Potency [7] > 46 µM | Potency [8] | Potency [15] | activity change, negative = inhibition [10] 6% | Potency [11] | Potency [12] | Potency [13] | Potency [14]

COc1ccc(-c2nc3cnc(N4CCN(C)CC4)nc3n(C)c2=O)cc1
6.37%: max response [10, 18]
3.68%: max response [10, 19]
inactive: Potency [1] > 11.4 µM | activity change, negative = inhibition [2] 14.5% | activity change, negative = inhibition [4] 27.7% | activity, negative = inhibition [5] 26.5% | Potency [6] > 9.22 µM | Potency [8] | Potency [15] | activity change, negative = inhibition [10] 1.83% | Potency [11] | Potency [12] | Potency [13] | Potency [14]
active: Potency [3] 25.1 µM

O=c1c(-c2ccc(F)cc2)nc2cnc(N3CCOCC3)nc2n1C1CC1
inactive: Potency [1] > 11.4 µM | activity change, negative = inhibition [2] 16.2% | Potency [3] | Potency [6] > 9.22 µM | Potency [7] > 46 µM | Potency [8] | Potency [15] | activity change, negative = inhibition [10] 5.31% | Potency [11] | Potency [12] | Potency [13] | Potency [14]
19.7%: max response [10, 19]
17.4%: max response [10, 18]

COc1cccc(Nc2ncc3ncc(=O)n(C)c3n2)c1
inactive: Potency [1] > 11.4 µM | activity change, negative = inhibition [4] 0.44% | activity, negative = inhibition [5] -17.5% | Potency [6] > 9.22 µM | Potency [7] > 46 µM | Potency [15] | Potency [9] | Potency [17] | activity change, negative = inhibition [10] 4.86% | Potency [14]
active: Potency [3] 1.58 µM | Potency [11] 0.891 µM | Potency [12] 1 µM | Potency [13] 0.708 µM
11.1%: max response [10, 18]
14.9%: max response [10, 19]
